Our source for the log2 fold change values is the supplement of paper PMC10849652.

What all share (assay): log2 fold change, soluble protein after heating vs DMSO (PISA); higher = thermal stabilisation; K562 cells, 10 uM, 30 min; active = over 0.2 and 3.5 SD of the protein, either way, in both replicates (recomputed)
Compound in test [1]: CC(=O)c1cnc2ccc(-c3cc(Cl)c(O)c(Cl)c3)nc2c1N[C@H]1CC[C@H](CN(C)C)CC1
In short, it runs like this:
(§1)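 Aliquots of K562 cells (2×10^6 cells/mL) treated with 10 μM compound for 30 min were heated for 3 min over 48°C-58°C. After pooling and extraction in PBS with 0.5% NP-40 at 4°C, soluble protein from a 21,000xg, 90 min spin was quantified by TMTpro 16plex LC-MS/MS with channel sums equalised. Thermal stability is expressed against control samples, from duplicates, as a log2 fold change.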

Compound in test [2]: CC(C)(O)CC(=O)NCCn1ccc2ncnc(Nc3ccc(Oc4cccc(C(F)(F)F)c4)c(Cl)c3)c21
In short, it runs like this:
as §1

Compound in test [3]: CC1=C(C(CC(=O)N1)C2=CC=C(C=C2)C(F)(F)F)C(=O)NC3=C(C=C4C(=C3)C=NN4)F
A digest of the protocol:
as §1

Compound in test [4]: CC1=C(C2=C(C=C1)C(=O)C3=CC=CC=C3N2CCCN)C
In short, it runs like this:
as §1

Compound in test [5]: C1COCCN1CCN2C3=CC=CC=C3N=C2NC(=O)C4=CC(=CC=C4)[N+](=O)[O-] [IRAK-1-4 Inhibitor I]
A digest of the protocol:
as §1

Compound in test [6]: CC(C)(C)Cn1c(N)nc2ccc(-c3[nH]c(C(C)(C)C)nc3-c3ccc(F)cc3)nc21 [ralimetinib]
A digest of the protocol: as §1

Compound in test [7]: CC(C)C1=C2N=C(C=C(N2N=C1)NCC3=CC=CC=C3)NCCCCCCN
In short, it runs like this: as §1

Compound in test [8]: CC(C)C[C@@H](C=O)NC(=O)[C@H](CC(C)C)NC(=O)[C@H](CC(C)C)NC(=O)OCc1ccccc1
A digest of the protocol:
as §1

Compound in test [9]: CC(C)N(C[C@H]1O[C@@H](n2cnc3c(N)ncnc32)[C@H](O)[C@@H]1O)[C@H]1C[C@@H](CCc2nc3cc(C(C)(C)C)ccc3[nH]2)C1 [pinometostat]
A digest of the protocol: as §1

Compound in test [10]: C=CC(=O)N1CCC[C@@H](n2nc(-c3ccc(Oc4ccccc4)cc3)c3c(N)ncnc32)C1 [ibrutinib]
In short, it runs like this:
as §1

Of roughly 7,900 targets only a part is listed; those with a hit were picked by preference. About 0.6% of all pairs of compound and target were hits. Unmarked numbers belong to inactive results.

Sequence of UniProt Q9Y3L5 (Q9Y3L5 whole entry, looked up): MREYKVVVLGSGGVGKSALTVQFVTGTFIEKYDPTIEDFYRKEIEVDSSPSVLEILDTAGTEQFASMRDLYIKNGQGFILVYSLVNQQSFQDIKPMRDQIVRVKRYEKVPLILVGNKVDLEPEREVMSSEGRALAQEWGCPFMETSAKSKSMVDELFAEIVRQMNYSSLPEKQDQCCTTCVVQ
Sequence of UniProt Q96LZ7 (Q96LZ7 whole entry, looked up): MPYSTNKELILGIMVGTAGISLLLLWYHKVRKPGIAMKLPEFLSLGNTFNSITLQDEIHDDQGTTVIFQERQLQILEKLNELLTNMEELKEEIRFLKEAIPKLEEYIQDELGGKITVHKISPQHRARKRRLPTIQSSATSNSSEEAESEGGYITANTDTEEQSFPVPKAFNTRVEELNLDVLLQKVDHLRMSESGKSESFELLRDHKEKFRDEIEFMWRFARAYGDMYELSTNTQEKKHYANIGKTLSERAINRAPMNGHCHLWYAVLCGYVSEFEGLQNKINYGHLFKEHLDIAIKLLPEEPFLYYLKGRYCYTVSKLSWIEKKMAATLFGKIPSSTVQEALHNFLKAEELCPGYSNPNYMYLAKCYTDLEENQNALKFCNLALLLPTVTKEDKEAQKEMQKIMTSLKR
Sequence of UniProt P60602 (P60602 whole entry, looked up): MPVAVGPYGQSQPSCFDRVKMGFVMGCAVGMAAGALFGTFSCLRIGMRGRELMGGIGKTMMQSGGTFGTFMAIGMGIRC
Sequence of UniProt O75056 (O75056 whole entry, looked up): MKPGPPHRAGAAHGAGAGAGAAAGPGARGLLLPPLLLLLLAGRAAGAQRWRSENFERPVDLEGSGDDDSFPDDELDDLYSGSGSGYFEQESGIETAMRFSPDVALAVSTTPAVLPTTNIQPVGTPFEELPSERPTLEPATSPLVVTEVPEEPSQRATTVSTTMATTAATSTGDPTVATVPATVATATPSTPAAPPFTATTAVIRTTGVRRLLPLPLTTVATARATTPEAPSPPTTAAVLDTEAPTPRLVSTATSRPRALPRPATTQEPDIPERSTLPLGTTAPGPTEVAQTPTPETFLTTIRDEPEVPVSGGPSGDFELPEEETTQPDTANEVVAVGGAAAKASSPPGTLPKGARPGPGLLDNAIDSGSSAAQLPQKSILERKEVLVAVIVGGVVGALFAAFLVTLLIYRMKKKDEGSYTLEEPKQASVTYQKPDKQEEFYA
Sequence of UniProt Q96GF1 (Q96GF1 whole entry, looked up): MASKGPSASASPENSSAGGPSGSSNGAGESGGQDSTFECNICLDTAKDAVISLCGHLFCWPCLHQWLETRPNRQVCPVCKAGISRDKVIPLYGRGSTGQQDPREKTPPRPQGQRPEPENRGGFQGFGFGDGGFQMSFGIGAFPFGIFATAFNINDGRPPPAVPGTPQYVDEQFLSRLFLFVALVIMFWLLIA
Sequence of UniProt O75582 (O75582 whole entry, looked up): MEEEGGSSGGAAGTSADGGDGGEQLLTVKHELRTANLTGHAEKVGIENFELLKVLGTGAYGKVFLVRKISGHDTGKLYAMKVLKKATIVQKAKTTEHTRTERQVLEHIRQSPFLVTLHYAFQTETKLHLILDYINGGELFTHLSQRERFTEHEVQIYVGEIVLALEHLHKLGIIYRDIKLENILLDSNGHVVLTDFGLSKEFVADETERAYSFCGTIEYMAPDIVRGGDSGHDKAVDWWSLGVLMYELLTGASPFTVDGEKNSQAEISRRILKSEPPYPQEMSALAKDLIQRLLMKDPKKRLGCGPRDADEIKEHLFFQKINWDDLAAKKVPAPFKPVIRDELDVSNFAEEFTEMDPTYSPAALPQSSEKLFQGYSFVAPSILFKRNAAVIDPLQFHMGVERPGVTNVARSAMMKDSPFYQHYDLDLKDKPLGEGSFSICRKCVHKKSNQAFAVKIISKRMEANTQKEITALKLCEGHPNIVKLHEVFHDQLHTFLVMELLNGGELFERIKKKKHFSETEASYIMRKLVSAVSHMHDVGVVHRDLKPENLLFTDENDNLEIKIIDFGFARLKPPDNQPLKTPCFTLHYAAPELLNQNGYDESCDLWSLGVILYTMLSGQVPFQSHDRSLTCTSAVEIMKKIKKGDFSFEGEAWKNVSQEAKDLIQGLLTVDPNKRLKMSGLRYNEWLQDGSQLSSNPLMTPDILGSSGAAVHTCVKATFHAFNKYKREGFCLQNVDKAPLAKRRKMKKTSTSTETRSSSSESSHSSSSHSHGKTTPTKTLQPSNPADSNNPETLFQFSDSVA
Sequence of UniProt P60903 (P60903 whole entry, looked up): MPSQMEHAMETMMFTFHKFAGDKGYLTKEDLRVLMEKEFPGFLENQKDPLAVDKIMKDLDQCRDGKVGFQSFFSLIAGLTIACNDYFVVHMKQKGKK
Sequence of UniProt Q7L099 (Q7L099 whole entry, looked up): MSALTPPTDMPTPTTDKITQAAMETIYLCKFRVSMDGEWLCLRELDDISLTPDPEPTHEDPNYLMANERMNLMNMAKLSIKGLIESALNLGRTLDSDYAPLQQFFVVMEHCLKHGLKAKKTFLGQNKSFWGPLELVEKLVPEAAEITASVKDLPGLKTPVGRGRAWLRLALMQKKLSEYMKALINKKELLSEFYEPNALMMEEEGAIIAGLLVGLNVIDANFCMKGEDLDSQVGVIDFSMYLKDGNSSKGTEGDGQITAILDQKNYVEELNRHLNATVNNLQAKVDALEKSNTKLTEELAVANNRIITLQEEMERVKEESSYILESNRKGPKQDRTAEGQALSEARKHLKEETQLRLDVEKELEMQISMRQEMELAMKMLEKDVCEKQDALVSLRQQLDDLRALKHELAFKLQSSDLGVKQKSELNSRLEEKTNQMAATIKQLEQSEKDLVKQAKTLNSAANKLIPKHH
Sequence of UniProt O95716 (O95716 whole entry, looked up): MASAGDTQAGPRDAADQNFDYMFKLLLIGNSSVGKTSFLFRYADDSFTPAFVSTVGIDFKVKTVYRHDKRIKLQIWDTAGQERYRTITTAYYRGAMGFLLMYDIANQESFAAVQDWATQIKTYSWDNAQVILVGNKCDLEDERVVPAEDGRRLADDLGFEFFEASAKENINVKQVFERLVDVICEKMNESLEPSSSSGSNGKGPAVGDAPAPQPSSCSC
Sequence of UniProt Q96EU6 (Q96EU6 whole entry, looked up): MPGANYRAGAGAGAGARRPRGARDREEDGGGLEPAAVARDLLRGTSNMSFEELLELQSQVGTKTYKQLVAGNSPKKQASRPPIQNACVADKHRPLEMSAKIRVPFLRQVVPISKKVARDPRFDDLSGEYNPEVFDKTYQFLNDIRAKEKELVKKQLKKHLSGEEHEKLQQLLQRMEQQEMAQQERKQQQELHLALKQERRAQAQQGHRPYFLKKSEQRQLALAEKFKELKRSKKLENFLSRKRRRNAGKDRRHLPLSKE

For SDC3 (UniProt O75056), the log2 fold change was 0.089 in test [1], -0.006 in test [2], 0.042 in test [3] and -0.036 in [4].
RUFY3 isoform 3 (UniProt Q7L099): the log2 fold change is -0.008 in [5]; 0.023 in [1]; 0.196 in test [6]; -0.098 in test [7]; -0.054 in test [8]; 0.035 in [9]. The log2 fold change in [3] is -0.123; in test [4] it was 0.044.
In the case of RNF185 (UniProt Q96GF1), the log2 fold change in [10] was 0.045; in test [1], 0.087; in test [6], -0.04; in test [7], -0.011; in test [8], -0.003; in test [3], 0.006. Moreover, the log2 fold change in test [4] is 0.276.
For S100A10 (UniProt P60903), the log2 fold change in [10] was 0.605; in [1], -0.345; in test [3], -0.06; in test [4], 0.522.
As to RAP2C (UniProt Q9Y3L5), the log2 fold change in test [10] is 0.016; in [1], -0.032; in test [6], 0.021; in test [2], -0.107; in [7], 0.148; in test [8] it was 0.048. Further, the log2 fold change in [3] was -0.104; in test [4] it was 0.11.
As for SEPTIN5 (UniProt G3XAH0), the log2 fold change in [10] was 0.018; in [1], 0.123; in test [6], -0.056; in [2], -0.133; in test [7] it was 0.092; in test [8], -0.009. Besides, the log2 fold change in [3] is -0.003; in [4], 0.027.
Turning to RAB3D (UniProt O95716), the log2 fold change is -0.096 in test [10]; -0.02 in test [1]; 0.133 in test [6]; 0.121 in [7]; -0.605 (active) in test [8]; -0.14 in test [3]. For the same target, the log2 fold change in [4] is -0.104.
ROMO1 (UniProt P60602): the log2 fold change was 0.069 in [10]; -0.044 in [1]; -0.024 in test [6]; 0.052 in [2]; -0.051 in test [7]; -0.083 in test [8]. Besides, the log2 fold change in test [3] was 0.039; in test [4], -0.077.
In the case of RRP36 (UniProt Q96EU6), the log2 fold change was 0.045 in test [10]; 0.122 in test [1]; 0.083 in test [6]; 0 in [2]; 0.044 in test [7]; 0.042 in test [8]. The values for the log2 fold change in test [3] and in test [4] were 0.021 and -0.785 (active), respectively.
On to RPS3 (UniProt E9PJN9), for which the log2 fold change was 0.228 in test [6], 0.134 in test [8] and -0.126 in test [4].
For RMDN2 isoform 2 (UniProt Q96LZ7), the log2 fold change in test [5] is 0.034; in [6], 0.095; in test [8], 0.137; in test [9], 0.025; in test [3], -0.192.
For RPS6KA5 (UniProt O75582), the log2 fold change in test [5] is 0.071; in [6] it was -0.11; in test [2], -0.042; in test [7] it was -0.218; in [8], 0.069; in [9], -0.431.
On to RPS19 (UniProt M0R2L9), for which the results for the log2 fold change in test [1], in test [3] and in test [4] were -0.083, 0.538 and -0.177, respectively.
